TDP1 block: qHTS Assay for Inhibitors of Tyrosyl-DNA Phosphodiesterase (TDP1). recombinant TDP1, AlphaScreen DNA substrate cleavage. Potency, µM (titrated, usually from 130 µM), inactives show top-dose activity change, negative = inhibition, actives largely listed as inhibitors. 350,000 tested, 0.28% active. AID 485290, 2010; also: potency is read from the fitted curve at half-maximal effect; % is scaled to controls: 0 for no effect and ±100 for the full control effect; nearly all actives have a fitted effect of over 40% in size
Target sequence (Q9NUW8 whole entry, looked up): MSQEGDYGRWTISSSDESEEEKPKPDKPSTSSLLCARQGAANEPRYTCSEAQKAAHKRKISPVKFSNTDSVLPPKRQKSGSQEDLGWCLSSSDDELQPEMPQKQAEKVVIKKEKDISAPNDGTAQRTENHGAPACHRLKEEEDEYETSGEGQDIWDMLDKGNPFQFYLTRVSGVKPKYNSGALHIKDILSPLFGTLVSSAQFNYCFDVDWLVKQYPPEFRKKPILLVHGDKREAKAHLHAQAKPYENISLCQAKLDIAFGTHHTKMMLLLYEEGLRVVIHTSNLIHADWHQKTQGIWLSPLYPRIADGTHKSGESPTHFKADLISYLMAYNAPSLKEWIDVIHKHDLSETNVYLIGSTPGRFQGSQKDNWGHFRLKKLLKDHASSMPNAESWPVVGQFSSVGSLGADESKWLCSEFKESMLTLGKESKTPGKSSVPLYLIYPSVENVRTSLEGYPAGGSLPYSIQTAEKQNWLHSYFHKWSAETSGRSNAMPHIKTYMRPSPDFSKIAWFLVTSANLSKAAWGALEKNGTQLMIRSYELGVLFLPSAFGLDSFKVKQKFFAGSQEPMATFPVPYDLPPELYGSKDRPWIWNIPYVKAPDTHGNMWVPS
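Signal: AlphaScreen proximity between streptavidin donor and anti-FITC acceptor beads on intact substrate. Reaction: Tdp1 1 nM, substrate 15 nM final, 5 min RT after 15 min compound preincubation.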
TDP1 cell CPT: qHTS for Inhibitors of human tyrosyl-DNA phosphodiesterase 1 (TDP1): qHTS in cells in presence of CPT; Potency, µM (highest dose often 46.2 µM), for the others: at the top dose activity change, negative = growth inhibition, usual class: inhibitors; chicken DT40 Tdp1-/-;hTDP1 cells + 20 nM CPT, ATP luminescence, 48 h; 420,000 tested, 12% active; AID 686979, 2013; also: potency is read from the fitted curve at half-maximal effect; % is scaled to controls: 0 for no effect and ±100 for the full control effect; nearly all actives have a fitted effect of over 55% in size
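Chicken DT40 Tdp1-/- cells complemented with human TDP1, 400 cells/well, exposed to compounds plus 20 nM camptothecin for at least 48 h at 37 C; viability read as ATP content by CellTiter-Glo luminescence.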
miR-21 act: qHTS Assay for Modulators of miRNAs and/orActivators of miR-21 | AID 2288, 2010 | 340,000 tested, under 10 active | Potency, µM (top dose mostly 38.3 µM), inactives show at the top dose activity change, positive = activation, usual class: activators | HeLa miR-21 FLuc reporter, luciferase, 48 h;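 also: % of control where 0% means no effect; miR-21 action dims this reporter so a rising signal means less miR-21 action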
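Compounds were titrated across several concentrations (up to approximately 40 uM) and incubated 48 hours with HeLa miR-21-FLuc reporter cells (miR-21 target sequence downstream of FLuc, endogenous miR-21). Readout was firefly luciferase luminescence after lytic detection reagent.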
uPA generation: qHTS for Inhibitors of Cell Surface uPA Generation | cell surface uPA generation assay, qHTS | Potency, µM (highest dose often 38.3 µM), inactives show at the top dose activity change, negative = inhibition, actives largely listed as inhibitors | 330,000 tested, 0.31% active | AID 540303, 2011; active = well fitted inhibition curve with a large enough effect; inconclusive = small, poorly fitted or top-dose-only effect; inactive = no such curve, though single readings can be large or run the other way; tested in mouse RAW 264.7 cells; also: potency is read from the fitted curve at half-maximal effect; % is scaled to controls: 0 for no effect and ±100 for the full control effect; nearly all actives have a fitted effect of over 55% in size
TDP1 cell noCPT: qHTS for Inhibitors of human tyrosyl-DNA phosphodiesterase 1 (TDP1): qHTS in cells in absence of CPT; DT40 Tdp1-/- hTDP1 cells, no CPT, ATP luminescence, 48 h; Potency, µM (series often up to 46.2 µM), for inactives: at the highest dose activity change, negative = growth inhibition, hits mostly inhibitors; 420,000 tested, 15% active; also: potency is read from the fitted curve at half-maximal effect; % is scaled to controls: 0 for no effect and ±100 for the full control effect; nearly all actives have a fitted effect of over 55% in size
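Chicken DT40 Tdp1-/- cells complemented with human TDP1, screened without camptothecin (DMSO vehicle only), 400 cells/well. Compounds pin-transferred, cells incubated at 37 °C for at least 48 hr. Growth read as ATP-dependent luminescence (CellTiter-Glo, 30 min at RT).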
* hit, by the source's call; ? = inconclusive; · = not tested or not shown; ! = not confirmed by another sample; [ ] = dose if it differs, or a comment. The list is not random: actives were taken first. Their share in the collection is about 16%. Unless noted, calls follow the shape of the dose curve; as a rule, active = well fitted curve in the direction sought with a large enough effect; inconclusive = small, poorly fitted or top-dose-only effect, or another doubt; inactive = no such curve, though single readings can be large; an effect the other way counts as inactive or inconclusive.

SMILES | TDP1 block | TDP1 cell CPT | miR-21 act | uPA generation | TDP1 cell noCPT
Cc1ccc(C(O)c2nc3ccccc3n2C)cc1 (centres undefined) | · | -23.0% | -6.2% | 4.7% | ?
COc1ccc(CCNC(=O)Nc2cc(F)c(F)cc2Cl)cc1OC | 5.2% | 23.1µM* | 5.8% | 6.8% | 8.2µM*
O=C(NC1CCCCC1)NC1(C(=O)N2CCN3CCCC3C2)CCCCC1 (centres undefined) | 3.0%[56.1 µM] | -0.4% | -38.1% | 3.7% | 3.9%
COc1cccc2cc(-c3nc4ccccc4[nH]3)c(=O)oc12 | · | -4.5% | -52.5% | -9.2% | ?
COc1ccc(S(=O)(=O)N2CCC3(CC2)OCCN3S(=O)(=O)c2c(C)cc(C)cc2C)cc1 | · | 13µM* | · | 12.9% | 8.2µM*
CCC(=O)N1CCC(C)(C(=O)Nc2ccc(OC)c(OC)c2)C1 (centres undefined) | · | -14.6% | · | · | -5.7%
CC(C)(C)c1ccc(-c2nc3n(c(=O)c2C#N)CCS3)cc1 | -1.2% | 13.6% | -13.4% | -3.2% | ?
CCC(=O)Nc1ccc(C(=O)Cn2ncc(Cl)c(Cl)c2=O)cc1 | 0.0% | 5.17µM* | ? | 7.94µM* | 6.51µM*
CCOc1ccc(CC2NCCc3cc(OCC)c(OCC)cc32)cc1OCC (centres undefined) | -5.0% | 3.66µM* | 6.0% | ? | 4.11µM*
O=C(c1ccc([N+](=O)[O-])cc1)N1CCC(n2nnc3cc(F)ccc32)CC1 | 2.8% | -11.8% | -0.6% | -10.5% | -11.5%
COc1ccc(CNC(=O)COC(=O)c2cc3ccccc3o2)cc1 | 12.4% | -4.7% | · | 5.5% | -14.5%
COc1ccc(-n2cc(-c3ccccc3)c3c(NCCc4ccc(OC)c(OC)c4)ncnc32)cc1 | 10.4% | 23.1µM* | ? | · | 20.6µM*
c1cncc(CNc2ncn[nH]2)c1 | · | 8.7% | 1.5% | 6.6% | 0.3%
CCc1nnc(NC(=O)c2ccc(NS(=O)(=O)c3ccccc3)cc2)s1 | -0.3% | -28.6% | -0.4% | · | ?
CSc1ccccc1NC(=O)CCS(=O)(=O)c1nc(-c2ccc3c(c2)OCO3)cc(C(F)(F)F)n1 | 5.9% | 8.2µM* | 1.4% | · | 18.4µM*
CCOC(=O)C1CCCN(CC(=O)Nc2c(C(=O)OC)[nH]c3ccc(C)cc23)C1 (centres undefined) | 1.0% | ? | 2.2% | -0.1% | 23.1µM*
O=C(O)CSc1ncnc2c1sc1nc(-c3ccccc3)c3c(c12)CCC3 | 5.2% | -24.3% | -6.6% | 4.5% | ?
COc1ccc(NC(=O)c2ccco2)cc1NC(=O)c1ccccc1 | 0.4% | -23.2% | -0.1% | 9.2% | ?
CCC(C)NC(=O)c1cc2c(=O)[nH]c3ccc(C)cc3c2s1 (centres undefined) | · | ? | -9.0% | -1.0% | ?
CCOC(=O)c1c(C)oc2ccc(NS(=O)(=O)c3ccc(C(=O)O)cc3)cc12 | -8.2% | 19.6% | -2.1% | -2.8% | -8.3%
C#C[C@]1(OC(C)=O)CC[C@H]2[C@@H]3CCC4=C[C@@H](OC(C)=O)CC[C@@H]4[C@H]3CC[C@@]21C | 4.3% | ? | · | · | 15µM*!
CCn1c(CC2C(=O)Nc3ccccc32)nc2ccccc2c1=O (centres undefined) | 4.7% | -12.1% | 4.6% | · | ?
COc1ccc(CC(N)c2csc(Nc3nc(C)cnc3C)n2)cc1 (centres undefined) | · | 18.4µM* | · | · | 14.6µM*
COc1cc2[nH]c(=O)n(CCCC(=O)N3CC=C(c4ccccc4)CC3)c(=O)c2cc1OC | 4.5% | ? | -3.9% | -0.1% | 20.6µM*
Cc1ccc(C)c(N2CCN(C(=O)c3cc(S(=O)(=O)N4CCCCC4)cn3C)CC2)c1 | 6.5% | 20.6µM* | ? | · | 18.4µM*

Screening results (PubChem)
